Reference: PubChem BioAssay AID463173 (ICCB-Longwood Screening Facility, Harvard Medical School, 2010)
Among all 52,000 compounds or so, about 1,700 (3.3%) were called active. Rule as the data show it: active = survival mostly below about 52% (no sharp cut-off); inactive = mostly above about 56%. Many of the other results were omitted from the sample, so actives are more common in it than they were.

The compounds below were run on Wild type (assay: S. aureus survival, RN4220 and DeltatarO strains – OD600, teichoic acid synthesis inhibitors, primary screen (AID 463173)). Conditions: S. aureus RN4220 wild type/DeltatarO growth, OD600, 18 h, active compounds read low, screened at 18.75 µg/mL (by protocol).

SMILES | survival
CCOC(=O)c1c(S(=O)(=O)N2CCC(C(=O)Nc3ccc(C)cn3)CC2)c(C)n(C)c1C | 70% (inactive)
COC(=O)CSc1n[nH]c(CNc2cccc(C)c2)n1 | 108% (inactive)
CCOC(=O)CSc1nc2sc3c(c2c(=O)n1-c1ccccc1)CCC(C(C)(C)C)C3 (configuration not stated) | 70% (inactive)
Cn1c(=O)oc2cc(S(=O)(=O)CCC(=O)NCc3ccc(Cl)cc3)ccc21 | 74% (inactive)
O=C(Cn1cnc2nc3c(cc2c1=O)CCCC3)N1CCN(c2cccc(C(F)(F)F)c2)CC1 | 14% (active)
CCC(Oc1ccc(F)cc1)C(=O)Nc1nc(-c2ccc(F)cc2)ns1 (configuration not stated) | -1% (active)
CCCCn1cc(S(=O)(=O)c2ccc(CC)cc2)c(=O)c2cc(F)c(N3CCOCC3)cc21 | 73% (inactive)
CCOc1ccc(OCC)c(S(=O)(=O)N2CCC(C)CC2)c1 | 102% (inactive)
O=C(Nc1cc(F)ccc1F)c1ccc(CN2CC(=O)N3CCCCC3C2=O)cc1 (configuration not stated) | 76% (inactive)
COc1ccccc1OCCn1c(NC(=O)c2ccccc2Cl)nc2ccccc21 | -10% (active)
Cc1nc2c(-c3ccc(F)cc3)c(C)nn2c(C)c1CCC(=O)N1CCN(c2ccccc2)CC1 | 75% (inactive)
Cc1ccc(S(=O)(=O)c2c(O)cc(C)c(NS(=O)(=O)c3ccc(Cl)cc3)c2C)cc1 | 105% (inactive)
COc1cc2nc(SCc3ccc(Cl)cc3)n3nc(CCn4nc(C)cc4C)nc3c2cc1OC | 71% (inactive)
Cc1ccc(-n2c(SCC(=O)N3CCC(C)CC3)nc3c([nH]c4ccccc43)c2=O)cc1 | -6% (active)
Cc1cccc(CCNC(=O)CN(c2ccc(C(C)C)cc2)S(=O)(=O)c2c(C)nn(C)c2C)c1 | 87% (inactive)
Cc1ccc2nc(COc3ccccc3NC(=O)c3ccccc3F)cc(=O)n2c1 | 80% (inactive)
CCOc1ccc(-n2c(=O)c3c(C)c(C(=O)N(C)C)sc3n(CC(=O)Nc3c(C)cc(C)cc3C)c2=O)cc1 | 68% (inactive)
COc1ccc2c(c1)c1c(c(=O)n(CCc3ccccc3)c(=O)n1Cc1ccccc1)n2C | 57% (inactive)
Cc1ccc(C)c(NC(=O)CCn2nc(C)c3c(C)n(-c4ccccc4)nc3c2=O)c1 | 10% (active)
Cc1ccc(NC(=O)CCC(=O)N2Cc3ccccc3Oc3ncccc32)cc1Cl | 82% (inactive)
CCOc1ccc(CCNC(=O)c2cnc3c(-c4ccc(F)cc4)c(C)nn3c2C)cc1 | 85% (inactive)

SMILES | survival
COc1ccc(CNCc2c(C(=O)O)c(C)n(Cc3ccc(Cl)cc3)c2C)c(OC)c1 | 101% (inactive)
Cc1c(-c2nc(-c3ccc4c(c3)OCO4)no2)nnn1-c1ccc(C(C)C)cc1 | 73% (inactive)
O=C(CS(=O)(=O)c1cccc2nsnc12)NCc1ccccc1Cl | 136% (inactive)
CC(C)Cn1c(/C=C/c2ccc(F)cc2)nc2ccccc21 | -12% (active)
COc1ccccc1NC(=O)c1cc2c(-c3ccccc3)nn(-c3ccccc3)c2s1 | 77% (inactive)
COc1ccc(OC)c(NC(=O)CSc2ccnc(=O)[nH]2)c1 | 80% (inactive)
CCCCn1c(C)nc2ccccc21 | 99% (inactive)
Cc1ccc(Cl)cc1NC(=O)COCc1cc(-c2ccco2)on1 | 77% (inactive)
Cc1oc(-c2cccc(Cl)c2)nc1CN1CCC(C(=O)NCCc2ccc(Cl)cc2)CC1 | 88% (inactive)
CCN(CC)CCCNC(=O)c1ccc2c(c1)N(Cc1c(F)cccc1Cl)C(=O)c1ccccc1S2 | 139% (inactive)
CCc1ccc(CNC(=O)c2ccc(-c3nc(CSc4ccc(C)cc4)c(C)o3)cc2)cc1 | 63% (inactive)
O=C(COc1ccccc1)Nc1ccc2nc(SCCOc3ccccc3)sc2c1 | 94% (inactive)
CC(C)(C)c1ccc(C(=O)Nc2cc(-c3nc4ccccc4o3)ccc2Cl)cc1 | 2% (active)
c1ccc(Cn2nnnc2C(c2cccnc2)N2CCN(c3ccccc3)CC2)cc1 (configuration not stated) | 113% (inactive)
CCOc1ccc(S(=O)(=O)c2cc3cccc(OCC)c3oc2=O)cc1 | 81% (inactive)
Cc1ccc(NC(=O)c2c(C)oc3ncn(CC(C)C)c(=O)c23)nc1 | 129% (inactive)
CCOC(=O)n1c(SCC)nc2ccccc21 | 104% (inactive)
Cc1noc2nc(C(=O)O)nc(N3CCCCC3)c12 | 73% (inactive)
Cc1ccc2c(c1)-c1nc(-c3ccc(Cl)cc3)cc(-c3coc4ccccc4c3=O)c1CO2 | 139% (inactive)
COc1ccc(/C=C/C(=O)Nc2ccc(Cl)c(Cl)c2)cc1OC | 5% (active)
CCOc1ccccc1Nc1cc(-c2ccccc2)nc(C)n1 | 78% (inactive)

SMILES | survival
CC1CCN(C(=O)c2cc(-c3ccc(Cl)cc3)on2)CC1 | 85% (inactive)
COCCCNC(=O)c1ccc2c(c1)nc(C)n2-c1cccc(C)c1 | 69% (inactive)
CCCSc1nc2sc3c(c2c(=O)n1-c1ccccc1)CCC(C)C3 (configuration not stated) | 1% (active)
COc1cccc(-c2nnc(SCC(=O)N3CCc4ccccc43)o2)c1 | 69% (inactive)
O=C(Nc1ccc2nc(SCCOc3ccccc3Cl)sc2c1)c1cccs1 | 72% (inactive)
C=Cc1ccc(Cn2c(=O)n(-c3cccc(Cl)c3)c(=O)c3c4c(sc32)CN(C(C)=O)CC4)cc1 | 81% (inactive)
CN(C)CCCN(C(=O)c1cccs1)c1nc2ccc(F)cc2s1 | 76% (inactive)
Cc1nc2c(C(=O)NCCc3ccc(Cl)cc3)cnn2c(C)c1Cc1ccc(F)cc1 | 73% (inactive)
NC(=O)CSc1nnc(C2CC2)n1Cc1ccccc1 | 93% (inactive)
O=C(CSc1ncc2c(n1)-c1ccccc1N(Cc1ccccc1)S2(=O)=O)Nc1ccccc1 | -6% (active)
COC(=O)c1ccc(Cn2nnc3sc4c(c3c2=O)CCCC4)cc1 | 77% (inactive)
Cc1cccc(OC(C)C(=O)Nc2nonc2-c2ccc(Br)cc2)c1C (configuration not stated) | 94% (inactive)
Cc1ccc(NC(=O)c2cc(S(=O)(=O)NCCC3=CCCCC3)ccc2F)cc1F | 82% (inactive)
COc1ccc(C(=O)NCC(c2ccco2)S(=O)(=O)c2ccccc2)cc1 (configuration not stated) | -6% (active)
CCOC(=O)c1c(NC(C)=O)c2c3c(sc2n1Cc1nc(-c2ccc(Cl)cc2)oc1C)CCCC3 | 81% (inactive)
CCOc1ccc(NC(=O)c2ccc3nc(C(C)C)oc3c2)cc1 | 70% (inactive)
CCc1cccc(NC(=O)CSc2ncc3c(n2)-c2ccccc2N(CC)S3(=O)=O)c1 | 95% (inactive)
Cc1ccccc1NC(=O)c1ccc(F)c(S(=O)(=O)N(C)Cc2ccccc2)c1 | 66% (inactive)
Cc1ccc(NC(=O)N2CCN(c3cc(-c4noc(C)n4)ccc3C)CC2)c(C)c1 | 72% (inactive)
Cc1cccc(OC(=O)c2cc(-c3ccc4c(c3)OCCO4)on2)c1 | -7% (active)
